Laboratory results as given in PubChem BioAssay.

biological target: E3 ubiquitin-protein ligase XIAP (Homo sapiens) (UniProt P98170); experiment: small molecules binding XIAP protein – biophysical, small-molecule microarray, fluorescence 635 nm, primary screen (AID 1181); conditions: higher = more signal;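 also: score merges 667 nm emission and signal to noise over triplicate slides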
Sequence (P98170 whole entry, looked up): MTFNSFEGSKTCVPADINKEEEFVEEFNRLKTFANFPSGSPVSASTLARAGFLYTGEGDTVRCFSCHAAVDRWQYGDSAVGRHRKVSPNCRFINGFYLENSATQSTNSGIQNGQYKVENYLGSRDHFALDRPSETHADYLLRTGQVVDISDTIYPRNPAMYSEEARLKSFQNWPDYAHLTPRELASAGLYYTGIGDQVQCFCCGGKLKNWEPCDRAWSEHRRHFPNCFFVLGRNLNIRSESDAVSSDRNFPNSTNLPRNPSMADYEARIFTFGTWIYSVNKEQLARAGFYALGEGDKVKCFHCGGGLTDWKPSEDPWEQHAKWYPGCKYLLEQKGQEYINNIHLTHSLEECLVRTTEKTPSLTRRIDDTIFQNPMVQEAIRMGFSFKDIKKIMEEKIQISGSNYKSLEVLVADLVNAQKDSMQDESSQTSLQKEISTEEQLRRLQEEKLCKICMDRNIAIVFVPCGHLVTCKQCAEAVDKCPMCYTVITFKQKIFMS

| SMILES | composite z-score |
| --- | --- |
| CC(CCN1CCCCc2nc(C)c(C)cc21)=NOC[C@@H](C)[C@H](OCc1ccccc1)C(C)C | 0.0153 |
| COC(=O)CC=C[C@@H](C)[C@@H](C=NO[C@@H]1O[C@H](COC(C)=O)[C@@H](OC(C)=O)[C@H](OC(C)=O)[C@H]1OC(C)=O)OC | 0.127 |
| CO[C@@H]1COC(=O)[C@H](CCSC)NC(=O)CC=C[C@@H](C)COC(=O)CCC[C@H]1C | 0.871 |
| CCCNC(=O)OC[C@H]1O[C@H](CCON=C(C)CCC(=O)OC[C@H]2O[C@H](c3ccccc3)C=C[C@@H]2Oc2ccc(OC)cc2)C=C[C@@H]1Oc1ccc(OC)cc1 | -0.171 |
| CCN1C(=O)[C@@H]2[C@H]3C(=CC[C@@H]2C1=O)C1(OCCCO1)[C@H]1O[C@H]1[C@H]3O | -0.141 |
| O=C1[C@H]2[C@H]3[C@H](O)[C@H](O)CC(=NOC[C@@H](O)COCc4ccco4)[C@H]3CC[C@H]2C(=O)N1Cc1ccccc1 | -0.0749 |
| CO[C@H]1COC(=O)[C@@H](C)COC(=O)[C@H](C)NC(=O)CC=C[C@H]1C | -0.327 |
| C[C@H]1COC(=O)[C@@H]2CCCN2C(=O)[C@@H](C)COC(=O)[C@H](Cc2ccccc2)NC1=O | 1.05 |
| COC(=O)CC=C[C@@H](C)[C@H](OCc1cccc(-c2ccccc2)c1)C1CCCCC1 | -0.267 |
| C=CC[C@@H]1C=C[C@H](ON=C(C)CCC(=O)OC[C@H]2O[C@H](C#Cc3ccccc3)C=C[C@@H]2Oc2ccc(C)cc2)[C@@H](CO)O1 | 0.132 |
| CON=C[C@@H](NS(=O)(=O)c1ccc(C)cc1)[C@H](C)C=CCC(=O)OC | -0.0773 |
| CO[C@@H]1COC(=O)CC=C[C@H](C)[C@H](OC)COC(=O)[C@H](C)NC(=O)CC=C[C@H]1C | 0.0264 |
| CC(CCC(=O)OC[C@H]1O[C@H](C#Cc2ccccc2)C=C[C@@H]1Oc1ccc(C)cc1)=NO[C@H](C)c1cn([C@H](CO)Cc2ccccc2)nn1 | 0.0191 |
| CCOC(=O)[C@H](Cc1ccccc1)NC(=O)CCC1CC(OC(=O)NCc2cccc3ccccc23)CC2(CCCC(COC(=O)NCC(c3ccccc3)c3ccccc3)O2)O1 (stereo partly specified) | 0.0655 |
| CC(C)=CCCC(C)=CCON=C1C[C@@H](O)[C@@H](O)[C@@H]2[C@@H]3C(=O)N(C[C@@H]4CCCO4)C(=O)[C@@H]3CC[C@H]12 | -0.217 |
| COC(=O)[C@H]1O[C@@H](c2c(OC)c(OC)c(C)c(OC)c2OC)[C@H](C)[C@@H](O)[C@H]1C | -0.13 |
| COc1ccc(O[C@H]2C=C[C@@H](c3ccccc3)O[C@@H]2COC(=O)CCC(C)=NOC[C@@H](O)[C@H]2O[C@@H]3OC(C)(C)O[C@@H]3[C@H]2O)cc1 | -0.0559 |
| CCOC(=O)[C@H](CC(C)C)NC(=O)CCC1CC(OC(=O)NCCc2ccc(F)cc2)CC2(CCCC(COC(=O)NCC3CCCCC3)O2)O1 (stereo partly specified) | -0.153 |

| SMILES | composite z-score |
| --- | --- |
| CC(C)=CCCC(C)=CCON=C1C[C@@H](O)[C@@H](O)[C@@H]2[C@@H]3C(=O)N(C4CCCCC4)C(=O)[C@@H]3CC[C@@H]12 | 0.0905 |
| COC(=O)CC=C[C@@H](C)[C@@H](C=NOC[C@H]1O[C@H](c2ccccc2)C=C[C@@H]1Oc1ccc(OC)cc1)NS(=O)(=O)c1ccc(C)cc1 | -0.167 |
| CCc1cc2c(nc1CC)CCN(CCC(C)=NO[C@H](C)c1cn([C@@H]3COC[C@H]3O)nn1)C2 | 0.0368 |
| CCOC(=O)NN=C1C[C@@H](O)[C@@H](O)[C@@H]2[C@@H]3C(=O)N(Cc4ccc5c(c4)OCO5)C(=O)[C@@H]3CC[C@H]12 | -0.0294 |
| CO[C@H]1COC(=O)CC=C[C@H](C)[C@@H](OC)COC(=O)[C@@H](C)NC(=O)CC=C[C@@H]1C | -0.244 |
| CO[C@@H]1COC(=O)CC=C[C@@H](C)[C@@H]2C=C[C@H](O)[C@@H](COC(=O)CC=C[C@H]1C)O2 | 0.0177 |
| CCOC(=O)[C@H](CC(C)C)NC(=O)CCC1CC(OC(=O)NCCc2ccc(F)cc2)CC2(CCCC(COC(=O)NCCc3ccccc3OC)O2)O1 (stereo partly specified) | -0.0565 |
| CCCNC(=O)OC[C@H]1O[C@H](CCON=C(C)CCN2CCCc3nc(C)c(C)cc32)C=C[C@@H]1Oc1ccc(OC)cc1 | 0.284 |
| CCC(=O)[C@@]1(O)C(=O)N2C(=C3C(=O)OCC[C@@H]31)N(Cc1ccccc1)C(C)=C(C(=O)OC)[C@H]2c1ccccc1 | -0.175 |
| CC(C)(C)N1C(=O)[C@H]2[C@H]3[C@H](O)C=CC(=O)[C@@H]3CC[C@H]2C1=O | -0.102 |
| CC(CCN1CCCc2nc(C)c(C)cc21)=NO[C@@H](C)c1cc(-c2c(C)cc(C)cc2C)no1 | 0.194 |
| C[C@H](ON=C1[C@H]2CCn3c(=O)n(-c4ccccc4)c(=O)n3[C@H]2[C@H](O)[C@@H]2O[C@H]12)c1cn([C@H](CO)Cc2ccccc2)nn1 | -0.106 |
| CCN1C(=O)[C@H]2[C@H]3[C@H](O)[C@H](O)CC(=O)[C@H]3CC[C@H]2C1=O | -0.0476 |
| C#CCCCON=C1C[C@@H](O)[C@@H](O)[C@@H]2[C@@H]3C(=O)N(c4ccc(F)cc4F)C(=O)[C@@H]3CC[C@H]12 | 0.199 |
| O=C(NN=C1C[C@@H](O)[C@@H](O)[C@@H]2[C@@H]3C(=O)N(C4CCCCC4)C(=O)[C@@H]3CC[C@@H]12)OCc1ccccc1 | -0.505 |
| CC(CCN1CCCCc2nc(C)c(C)cc21)=NOC[C@@H](O)COCc1ccco1 | 0.0251 |
| C=CC1=C[C@H](O)[C@@H]2O[C@@H]2C12OCCCO2 | -0.03 |
| CON=C1[C@H]2CCn3c(=O)n(-c4ccccc4)c(=O)n3[C@H]2[C@H](O)[C@@H]2O[C@H]12 | 0.0159 |
